Results published in PubChem BioAssay AID1159580 (chemical genetic matrix, 2015).
About 2,000 (36%) of roughly 5,500 compounds were called active. Not shown: some 18% with an inconclusive outcome. Rule as the data show it: active = normalized growth mostly below about 0.91 (no sharp cut-off); inconclusive = no clear call, values can overlap the other calls; inactive = mostly above about 0.92. The list shows a part of the results.

Experiment: chemical genetic growth profiling, strain panel (AID 1159580);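 also: tested at 20 µM; growth read once vehicle control cultures reached saturation at 30 °C; 1 = growth at the plate median or of vehicle wells; lower values mean less growth of the strain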
Settings: S. cerevisiae deletion strains, growth OD
[1] = locus YAL013W, strain DEP1, hits give low values
[2] = locus YAL040C, strain CLN3, hits give low values
[3] = locus YCL061C, strain MRC1 (second series), hits give low values
[4] = locus YDR150W, strain NUM1, hits give low values
[5] = locus YDR363W, strain ESC2, hits give low values
[6] = locus YER002W, strain NOP16, hits give low values
[7] = locus YGR229C, strain SMI1, hits give low values
[8] = locus YMR307W, strain GAS1, hits give low values
[9] = locus YNL128W, strain TEP1, hits give low values
[10] = locus YNL175C, strain NOP13, hits give low values
[11] = locus YNL197C, strain WHI3, hits give low values
[12] = locus YNL224C, strain SQS1, hits give low values
[13] = locus YOR083W, strain WHI5 (second series), hits give low values
[14] = locus YPL055C, strain LGE1, hits give low values
[15] = locus YPL241C, strain CIN2, hits give low values
[16] = locus YGR078C, strain PAC10, hits give low values
[17] = locus YJR075W, strain HOC1, hits give low values
[18] = locus YMR263W, strain SAP30, hits give low values

Measured: normalized growth

Oc1cc2c(cc1O)C(c1ccccc1)CNCC2 (stereo not drawn)
inactive: [1] 0.977 | locus YAL021C, strain ccr4, hits give low values 0.972 | locus YAL026C, strain drs2, hits give low values 0.988 | locus YAL030W, strain snc1, hits give low values 1.01 | [2] 1.03 | locus YBL061C, strain skt5, hits give low values 0.996 | locus YBR009C, strain hhf1, hits give low values 1.05 | locus YBR023C, strain chs3, hits give low values 0.998 | locus YBR171W, strain sec66, hits give low values 0.912 | locus YBR231C, strain swc5, hits give low values 1.01 | locus YBR279W, strain paf1, hits give low values 0.988 | locus YCL011C, strain gbp2, hits give low values 0.984 | locus YCL016C, strain dcc1, hits give low values 1 | [3] 0.982 | locus YCL061C, strain MRC1, hits give low values 0.992 | locus YCL069W, strain vba3, hits give low values 1 | locus YCR088W, strain abp1, hits give low values 0.999 | locus YDL005C, strain med2, hits give low values 1 | locus YDL040C, strain nat1, hits give low values 1.01 | locus YDR001C, strain nth1, hits give low values 0.994 | locus YDR069C, strain doa4, hits give low values 0.974 | locus YDR137W, strain rgp1, hits give low values 0.967 | [4] 0.963 | locus YDR159W, strain sac3, hits give low values 1.01 | locus YDR195W, strain ref2 1.07 | locus YDR297W, strain sur2, hits give low values 0.996 | locus YDR334W, strain swr1, hits give low values 0.963 | locus YDR335W, strain msn5, hits give low values 0.979 | [5] 0.983 | locus YDR392W, strain spt3, hits give low values 0.845 | locus YEL003W, strain gim4, hits give low values 0.976 | locus YEL037C, strain rad23, hits give low values 1 | locus YEL061C, strain CIN8 (second series), hits give low values 0.99 | [6] 1 | locus YER015W, strain faa2, hits give low values 1.02 | locus YER016W, strain bim1, hits give low values 1.01 | locus YER111C, strain swi4, hits give low values 0.993 | locus YER155C, strain BEM2 (second series), hits give low values 1.01 | locus YFR010W, strain ubp6, hits give low values 0.95 | locus YGL167C, strain pmr1, hits give low values 0.994 | locus YGL173C, strain kem1, hits give low values 1 | locus YGL227W, strain vid30, hits give low values 1.01 | locus YGL240W, strain doc1, hits give low values 1.05 | locus YGL253W, strain hxk2, hits give low values 0.991 | [7] 0.958 | locus YHR013C, strain ard1, hits give low values 0.96 | locus YHR027C, strain rpn1, hits give low values 0.989 | locus YHR030C, strain SLT2, hits give low values 0.986 | locus YHR079C, strain IRE1, hits give low values 0.989 | locus YHR142W, strain chs7, hits give low values 0.916 | locus YJL092W, strain hpr5, hits give low values 0.974 | locus YJL095W, strain BCK1 (second series), hits give low values 1.01 | locus YJL095W, strain BCK1, hits give low values 0.98 | locus YJL115W, strain asf1, hits give low values 0.991 | locus YJL129C, strain trk1, hits give low values 0.921 | locus YJL154C, strain vps35, hits give low values 1 | locus YJL164C, strain tpk1, hits give low values 0.967 | locus YJL166W, strain qcr8, hits give low values 0.995 | locus YJL187C, strain SWE1, hits give low values 1 | locus YJR066W, strain TOR1, hits give low values 0.943 | locus YKL160W, strain elf1, hits give low values 0.942 | locus YKR026C, strain gcn3, hits give low values 0.995 | locus YKR091W, strain srl3, hits give low values 1 | locus YLL001W, strain dnm1, hits give low values 0.989 | locus YLL026W, hits give low values 1 | locus YLL041C, strain sdh2, hits give low values 0.989 | locus YLR027C, strain aat2, hits give low values 0.977 | locus YLR113W, strain HOG1, hits give low values 0.979 | locus YLR221C, strain rsa3, hits give low values 0.948 | locus YLR258W, strain gsy2, hits give low values 1.02 | locus YLR262C, strain YPT6 (second series), hits give low values 0.919 | locus YLR320W, strain mms22, hits give low values 0.966 | locus YLR342W, strain FKS1, hits give low values 0.994 | locus YLR357W, strain rsc2, hits give low values 1.04 | locus YLR370C, strain arc18, hits give low values 0.991 | locus YLR384C, strain iki3, hits give low values 1.01 | locus YML120C, strain ndi1, hits give low values 0.94 | locus YMR058W, strain fet3, hits give low values 0.945 | locus YMR125W, strain sto1, hits give low values 1.02 | locus YMR129W, hits give low values 0.984 | locus YMR205C, strain PFK2, hits give low values 1.06 | locus YMR231W, strain pep5, hits give low values 1.02 | [8] 0.992 | locus YNL071W, strain lat1, hits give low values 0.964 | [9] 0.981 | [10] 1.04 | locus YNL183C, strain NPR1, hits give low values 0.952 | [11] 1.03 | locus YNL209W, strain ssb2, hits give low values 0.997 | [12] 0.993 | locus YNL248C, strain rpa49, hits give low values 0.93 | locus YNL322C, strain KRE1 (second series), hits give low values 0.989 | locus YNR049C, strain mso1, hits give low values 1 | locus YOR001W, strain rrp6, hits give low values 0.918 | locus YOR070C, strain gyp1, hits give low values 0.992 | locus YOR080W, strain dia2, hits give low values 1 | [13] 1.02 | locus YOR083W, strain WHI5, hits give low values 0.922 | locus YOR106W, strain vam3, hits give low values 0.919 | locus YOR231W, strain MKK1, hits give low values 0.941 | locus YOR265W, strain rbl2, hits give low values 0.997 | locus YOR270C, strain vph1, hits give low values 0.967 | locus YOR290C, strain snf2, hits give low values 0.92 | locus YPL051W, strain arl3, hits give low values 0.938 | [14] 0.948 | locus YPL078C, strain atp4, hits give low values 0.945 | locus YPL106C, strain sse1, hits give low values 0.972 | locus YPL240C, strain hsp82, hits give low values 0.983 | [15] 0.997 | locus YPL256C, strain CLN2, hits give low values 0.984

Oc1cc2c(cc1O)[C@H]1c3ccccc3CN[C@@H]1CC2
active: [1] 0.9 | [3] 0.845 | [4] 0.848 | [7] 0.685 | [17] 0.843 | [8] 0.871 | [14] 0.864 | [15] 0.925
inactive: [2] 1.01 | [5] 0.985 | [6] 1.03 | [16] 1 | [18] 1 | [9] 1.01 | [10] 1.03 | [11] 1.02 | [12] 1.02 | [13] 1.01

NC1CCc2cc(O)c(O)cc2C1 (stereo not drawn)
inactive: [1] 0.978 | [2] 1.01 | [3] 1.01 | [4] 1.01 | [5] 0.979 | [6] 1.02 | [16] 1.04 | [17] 0.985 | [18] 0.997 | [9] 1.01 | [10] 1.02 | [11] 1.01 | [12] 1.01 | [13] 1.08 | [14] 0.976
